BL2 CD40 inh = inhibitors of CD40-induced NF-kB signaling, primary screen, BL2 cells, luciferase reporter, single point | CD40L-induced, 4 h | inhibition, % at 10 µM | AID 1053188, 2014 | 83,000 compounds, 0.94% hits;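 active = mean inhibition of at least 50% with a set share of replicates also reaching that level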
Large screens that a line does not name were inactive; [ ] = dose if it differs, or a comment. The entries come from a sample that favours hits as a whole.

CO[C@H]1CN(C)C(=O)c2ccc(NC(=O)Nc3cc(F)ccc3F)cc2OC[C@H](C)N(C(=O)c2ccccn2)C[C@@H]1C	none
CN(C)CCCNC(=O)[C@H]1[C@H](CO)[C@H]2Cn3c(ccc(-c4ccncc4)c3=O)[C@@H]1N2C(=O)CC1CC1	none
N#Cc1cccc(-c2ccc([C@@H]3[C@H](CO)N4CCCCN(C(=O)Nc5cccc(F)c5)C[C@@H]34)cc2)c1	BL2 CD40 inh 91.7[25 µM]
O=C(NCC1CC1)[C@H]1[C@H](CO)[C@H]2Cn3c(ccc(-c4ccccc4)c3=O)[C@@H]1N2C(=O)C1CC1	none
COCCNC(=O)[C@H]1[C@H](CO)[C@H]2Cn3c(cccc3=O)[C@H]2N1Cc1ccccc1OC	none
O=S(=O)(Nc1ccccc1)c1ccc(S(=O)(=O)N2CCCC2)cc1	none
O=C1NCCOCc2cnnn2CC[C@H]1Cc1ccc(F)cc1	none
CO[C@@H](CN(C)C(=O)Nc1ccc(Cl)cc1)[C@@H](C)CN(Cc1ccccc1Cl)[C@H](C)CO	none
C/C=C/c1ccc([C@@H]2[C@@H](CO)N(C(C)=O)[C@@H]2CN(C)C(=O)CN(C)C)cc1	none
Cc1ccc(-c2ccc([C@H]3[C@H]4CN(C(=O)NC(C)C)CC(=O)N4[C@H]3CO)cc2)cc1	none
O=C(Nc1ccccc1F)N1C[C@H]2[C@@H](c3ccccc31)[C@@H](CO)N2C(=O)C1CCCC1	none
O=C(C1CCCC1)N1CC(=O)N2[C@H](CO)[C@@H](c3ccc(-c4cccnc4)cc3)[C@H]2C1	none
Cc1ccc(P(=O)(CSC(=N)N)c2ccc(C)cc2)cc1	BL2 CD40 inh 60.9
CN(C)C(=O)c1cccc(-c2ccc(C3[C@@H]4CN(Cc5nccs5)C[C@H]3N4)cc2)c1 (some centres not stated)	none
CCC(=O)NC(c1ccc(OC)cc1)c1cc(Cl)c2cccnc2c1O (configuration not stated)	none
Cc1ccc(O)c(N=Nc2ccccc2)n1	BL2 CD40 inh 55[25 µM]
O=C(c1ccccn1)N1CC[C@@H]2[C@@H](CO)Nc3ccc(-c4ccc(F)cc4)cc3[C@@H]21	none
CC(=O)N(c1ccccc1)C1CC(C)N(C(=O)c2ccccc2)c2ccccc21 (configuration not stated)	none
CCC(=O)N1[C@@H](CO)[C@@H](c2ccc(-c3ccccc3)cc2)[C@@H]1CNC(=O)COC	none
Cc1nc(Nc2nc3ccccc3o2)nc2c1CCC2	BL2 CD40 inh active
C[C@@H]1CN(C)C(=O)c2cccc(N)c2O[C@@H]1CN(C)C	none
CC(C)[C@@H]1COCc2cn(nn2)CC[C@@H](Cc2ccccc2)C(=O)N1	none
C[C@@H]1CN([C@@H](C)CO)C(=O)c2c(c3ccccc3n2C)-c2ccccc2CO[C@@H]1CN(C)Cc1ccc(Oc2ccccc2)cc1	none
CNC(=S)NN=C(C)CCCC(C)=NNC(=S)NC	BL2 CD40 inh 71
CCc1nc(SCc2ccc(C(=O)OC)o2)n[nH]1	none
C=CC[n+]1c(/C=C2\C=Cc3cc(C)ccc3N2CC)ccc2ccccc21	BL2 CD40 inh 65
C[C@@H]1CN(C)C(=O)c2cc(NS(C)(=O)=O)ccc2O[C@@H]1CN(C)C	none
CCOc1ccc(OCc2cccc(C(=O)N3CCOCC3)c2)cc1	BL2 CD40 inh 90.2
O=C(C1CCCC1)N1CC(=O)N2[C@H](C1)[C@@H](c1ccc(C#CCc3ccccc3)cc1)[C@@H]2CO	BL2 CD40 inh 51
CNC[C@H]1Oc2c(NC(C)=O)cccc2C(=O)N(C)C[C@H]1C	none
Cc1ccc(-c2c(C#N)c(N)nc3c2CCCC3)o1	none
O=C(NCC[C@H]1CC[C@@H](NC(=O)c2ccccc2F)[C@@H](CO)O1)c1cnccn1	none
O=C(c1ccncc1)N1C[C@@H]2N[C@H](C1)C2c1ccc(/C=C/c2ccccc2)cc1 (some centres not stated)	none
CO[C@@H]1CN(C)C(=O)c2cc(NC(=O)NC3CCCCC3)ccc2OC[C@H](C)N(C)C[C@H]1C	none
N#C[C@H]1[C@H](c2ccc(C#CC3CCCCC3)cc2)[C@@H](CO)N1C(=O)Nc1ccc(F)cc1	BL2 CD40 inh 63[25 µM]
CCCNC(=O)[C@@H]1[C@@H](CO)[C@@H]2Cn3c(ccc(-c4cccnc4)c3=O)[C@@H]2N1C(=O)c1ccccc1F	none
Cc1cccc(S(=O)(=O)N2[C@@H]3CNC[C@H]2C3c2ccc(-c3ccncc3)cc2)c1 (some centres not stated)	none
COCC#Cc1ccc([C@H]2[C@@H](CO)N3C(=O)CN(C(=O)C4CCCC4)C[C@H]23)cc1	none
O=C(C1CCCC1)N1CC(=O)N2[C@@H](CO)[C@@H](c3ccc(C#CCc4ccccc4)cc3)[C@@H]2C1	BL2 CD40 inh 55
O=C(Nc1nc2c(s1)CCCC2)c1cccnc1	none
Cc1cc(N)c(C)c([N+](=O)[O-])c1C	none
Cc1nc2ccccn2c(=O)c1CCN1CCC(C(=O)c2ccc(F)cc2)CC1	none
CN1C(=O)c2cc(NC(=O)C3CCC3)ccc2OC[C@H]2O[C@H](CC(=O)NCCc3ccncc3)CC[C@H]21	none
COc1ccc(-c2ccc([C@@H]3[C@@H](CO)N(C(=O)c4cccc(F)c4)[C@H]3C#N)cc2)cc1	none
COc1ccc(S(=O)(=O)Nc2cccc3c2O[C@@H](CN(C)C(=O)Nc2cccc4ccccc24)[C@H](C)CN([C@H](C)CO)C3=O)cc1	none
Cc1noc(C)c1NC(=O)N(C)C[C@@H]1OCc2cnnn2CCCC(=O)N([C@H](C)CO)C[C@H]1C	none
O=C(COc1ccc2c(c1)OCO2)Nc1ccc(Cl)cn1	none
COc1ccc2c3c(n(C)c2c1)[C@@H](CO)N(C(=O)Nc1ccc(F)cc1)CC31CN(Cc2ccccc2F)C1	BL2 CD40 inh 58[25 µM]
CN(C)C(=O)c1cccc(-c2ccc([C@@H]3[C@@H](C#N)N(C(=O)C4CCCC4)[C@@H]3CO)cc2)c1	none
CNC[C@@H]1Oc2ncccc2C(=O)N(C)C[C@H]1C	none
CC(C)NC(=O)N(C)C[C@H]1Oc2c(N)cccc2C(=O)N(C)C[C@H]1C	none
COc1ccc(N=C2NN=C(c3ccc4c(c3)OCCO4)CS2)cc1	none
CCC(=O)N1[C@H](CN(C)C(=O)c2ccccc2F)[C@@H](c2ccccc2)[C@@H]1CO	none
N#C[C@H]1[C@@H](c2ccccc2-c2cccc(F)c2)[C@H](CO)N1C(=O)C1CC1	none
CC(C)NC(=O)N1[C@H](CO)[C@H](c2ccc(C#CC3CCCC3)cc2)[C@@H]1C#N	none
CC(C)OCCCNC(=O)c1ccncc1	none
CCn1c2ccccc2c2cc(/C=C(/C#N)C(N)=S)ccc21	none
CC12CN3CC(C)(CN(C1)C3c1ccc3c(c1)OCO3)C2=O (configuration not stated)	BL2 CD40 inh 36.1
O=C(Nc1cc(F)ccc1F)N1C[C@H]2[C@@H](c3ccccc31)[C@H](CO)N2CC1CCCC1	none
O=C(c1ccco1)N(CCC(c1ccccc1)c1ccco1)Cc1ccccc1 (configuration not stated)	none
Cc1ccc(C)c(C(=O)c2c(C)nc3sccn23)c1	none
Cc1ccc(S(=O)(=O)Nc2cccc3c2O[C@@H](CN(C)CC2CC2)[C@H](C)CN([C@@H](C)CO)C3=O)cc1	none
N#C[C@H]1[C@H](c2ccc(C#CC3CCCC3)cc2)[C@H](CO)N1C(=O)Nc1ccc(F)cc1	none
O=C(Nc1ccc(F)cc1)N1C[C@@H]2N[C@H](C1)C2c1ccc(/C=C/c2ccccc2)cc1 (some centres not stated)	none
O=C(CC1CC1)N1CC2(C1)[C@H](c1ccccc1)[C@H](CO)N2Cc1ccccn1	none
C/C=C/c1ccc(C2[C@@H]3CN(C(=O)Nc4ccccc4F)C[C@H]2N3)cc1 (some centres not stated)	none
CO[C@@H]1CN(C)C(=O)c2ccc(NC(=O)c3cc(C)on3)cc2OC[C@@H](C)N(C)C[C@@H]1C	none
Cc1ccc(NCC(=O)N/N=C/c2ccncc2)cc1	none
